The values that follow come from ChEMBL document CHEMBL3988442, “University of Dundee, Small-Polar-MMV Screening Library” (2021).

About 13,000 (27%) of roughly 48,000 compounds showed an effect of 50% or more. The list shows a part of the results.

The assay concerns Wolbachia pipientis. Description: Anti-Wolbachia Cell-Based Screen. In kind it is functional. More on the design: scale not given: in the data most compounds retested in dose-response had high values. The following applies: 5 µM.
As to `Cc1ccc(N2CCc3ncnc(C4CC4)c3CC2)nn1`, the “Percent Effect” value turned out to be 109.7%. The figure for `O=C(c1ccncc1)N1CCc2ncnc(C3CCOC3)c2CC1` (centres undefined) is 1.428%; for `Cc1nc(N(C)C)ncc1C(=O)NCCCn1nccc1C1CC1` it is -2.183%. For `COc1ncccc1C(=O)N1CCn2c(COCC3CC3)cnc2C1C` (centres undefined) the value was -2.491%; for `O=c1cc(Cn2ccnc2)nc2n1CCCN(Cc1ccsc1)C2`, 9.464%. Take `O=C(c1ccccn1)N1C[C@@H]2CC[C@H](C1)N(C(=O)CCN1CCCC1)C2`: the “Percent Effect” value was found to be -10.03%. Consider `Cc1ccccc1CN1CCN(C(=O)CN2CCOC2=O)CC1`, for which the “Percent Effect” value was -7.914%. For `Cc1cnc(N2CCC3(C2)C(=O)N(C)CCN3Cc2cccnc2)nc1.O=C(O)C(F)(F)F.O=C(O)C(F)(F)F` (centres undefined) the value was 1.691%; for `COc1ccc(Cl)cc1NCC(=O)N(Cc1ccncc1)C1CC1`, 10.17%. In the case of `Cc1nc(C)n(CC2CCCCN2CCCS(=O)(=O)N(C)C)n1` (centres undefined), the “Percent Effect” value is -10.86%.

For `CN(C(=O)CCc1ccsc1)S(C)(=O)=O`, the “Percent Effect” value was -3.197%. The figure for `CCOC1COC2(CCN(CC3CC3)CC2)C1.O=C(O)C(F)(F)F` (centres undefined) is 97.53%; for `CN(C)S(=O)(=O)N1CCN(C(=O)OC(C)(C)C)CC12CCCCC2` it is 120.5%. Turning to `O=C(O)C(F)(F)F.O=C([C@@H]1C[C@@H]2CCN(C3CCOCC3)C[C@@H]2O1)N1CCCC1`, the “Percent Effect” value was determined as 130.2%.

For the molecule `CC(C)N(CC1CCCN(CC(N)=O)C1)C(=O)OC(C)(C)C` (centres undefined), the “Percent Effect” value was 12.71%. `CC(C(=O)NCc1ccnc(OCC(F)(F)F)c1)n1cncn1` (centres undefined): the “Percent Effect” value is listed as 8.582%. For the molecule `CC(=O)N1CCN([C@@H]2CCC[C@@H](N(C)C(=O)C3CC3)[C@H]2O)CC1`, the “Percent Effect” value worked out at 98.54%. With `CCn1cc(CN2CCC(N3CCC(O)CC3)CC2)cc1C#N`, the “Percent Effect” value was 0%. Consider `CCN1CCC(NC(=O)CNC(C)Cn2cccn2)CC1` (centres undefined), for which the “Percent Effect” value is 5.956%. For `CCOCC(=O)N1Cc2nnn(C)c2C(COCc2ccccn2)C1.O=C(O)C(F)(F)F` (centres undefined) the value was 0.961%. Turning to `COc1ccc(Cc2ncc3c(n2)CN(C(=O)CCO)C3)cc1`, the “Percent Effect” value was -39.39%. As for `CC(NCc1ccccc1Br)c1ccc2[nH]c(=O)[nH]c2c1` (centres undefined), the “Percent Effect” value is -2.776%. For the molecule `O=C(NCCn1cc(Cl)cn1)C1CCN(C(=O)C2CC2)CC1`, the “Percent Effect” value stood at 13.04%.

For the molecule `COc1ccc(S(=O)(=O)N2CCC(S(C)(=O)=O)CC2)cc1C`, the “Percent Effect” value is reported as -19.61%. For `CCc1ccc(C(C)NC(=O)c2ccc(CS(C)(=O)=O)o2)cc1` (centres undefined) the value was -17.56%; for `CN(C)Cc1cc(CC2(NCc3ccccc3Cl)COC2)no1`, -4.538%; for `CC(=O)N(C)CC(=O)NCC1(c2c(F)cccc2F)CCCC1`, 20.23%. As to `CC(C)N(C)Cc1cnc2n1CCN(Cc1ccsc1)C2.O=C(O)C(F)(F)F.O=C(O)C(F)(F)F`, the “Percent Effect” value stood at 107.2%. For `CN1CCC(Cc2noc(CCc3nc4ccccc4nc3O)n2)CC1`, the “Percent Effect” value is recorded as -2.649%. Turning to `O=C(CCN1CCSCC1c1ccccc1)N1CCOCC1` (centres undefined), the “Percent Effect” value stood at 2.279%. Regarding `O=C(NC1CC1)[C@H]1C[C@H]2OCC[C@H]2N(Cc2ccco2)C1`, the “Percent Effect” value was -4.068%. Regarding `Cc1nn(C)c(Cl)c1C1CCCN1C(=O)c1cccc(C#N)c1` (centres undefined), the “Percent Effect” value came out at 117.2%. With `CCOc1nnc(CN2CCCC(c3nc4ccccc4[nH]3)C2)s1` (centres undefined), the “Percent Effect” value is -5.507%. In the case of `CC1c2ncc(COCC3CCOCC3)n2CCN1C(=O)c1ccoc1` (centres undefined), the “Percent Effect” value is given as 2.746%. As for `O=C(CCc1ccccc1)N1C[C@@H]2CN(Cc3ccoc3)CCO[C@@H]2C1.O=C(O)C(F)(F)F`, the “Percent Effect” value is recorded as 22.25%. For `Cc1cc(C[S+]([O-])CC(=O)NCc2cccs2)no1` (centres undefined), the “Percent Effect” value is listed as -0.248%. In the case of `CCC1CCCCN1C(=O)c1ccc2[nH]nnc2c1` (centres undefined), the “Percent Effect” value is on record as 1.78%. The figure for `CC(C)c1nc(CCNC(=O)NCc2ccnc(N(C)C)c2)cs1` is 6.649%. On to `COCCNC(=O)C[C@@H]1COC[C@H]2CN(C(=O)C3CCOCC3)C[C@@H]12`, for which the “Percent Effect” value is recorded as 115.8%. As for `COc1cccc2c1OCC(C(=O)N1CCSCC1)C2` (centres undefined), the “Percent Effect” value is -0.8492%. Regarding `CCN1CCN(C(=O)c2csnn2)c2ccccc21`, the “Percent Effect” value turned out to be 3.89%. As to `COc1ccc(Cc2ncc3c(n2)CN(C(=O)C2COCCO2)C3)cc1` (centres undefined), the “Percent Effect” value was -5.777%. Regarding `CCc1nsc(N2CCN(C(=O)c3ccnc(N(C)C)c3)CC2)n1`, the “Percent Effect” value was -3.339%. The figure for `O=C(O)C(F)(F)F.O=C(c1ccoc1)N1CCOC2(COCCN(CC3CC3)C2)C1` (centres undefined) is 89.02%; for `O=C(Nc1cc(F)ccc1OCC1CCCO1)NC1CC1` (centres undefined) it is 110.8%. Turning to `O=C(C1CCC1)N1C(CN2CCOCC2)[C@]2(O)CC[C@H]1CC2` (some centres undefined), the “Percent Effect” value amounted to 92.68%.

On to `Cc1nc(C(C)(C)NC(=O)Nc2ccncc2)no1`, for which the “Percent Effect” value amounted to -5.529%. As for `CC(C)OCC(=O)N1CCC(c2ncncc2-c2ccnc(N)c2)C1` (centres undefined), the “Percent Effect” value stood at 123.4%.

Regarding `CC1COCCN1Cc1nc(-c2ccc(F)cc2)no1` (centres undefined), the “Percent Effect” value came out at 110.9%.
